Assay [1] in a line: NCI Yeast Anticancer Drug Screen. Data for the rad50 strain (AID 155).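 Further: 0% = growth of vehicle-only cultures of the same strain.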 Conditions: S. cerevisiae rad50 strain growth inhibition, active compounds read high. A digest of the protocol:
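Inhibition values express reduced yeast growth in compound-treated cultures relative to vehicle-treated controls.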

A short description of assay [2]: NCI Yeast Anticancer Drug Screen. Data for the mec2-1 strain (AID 157). The settings on record: S. cerevisiae mec2-1 strain, active compounds read high. A digest of the protocol:
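Readout is yeast growth inhibition, normalised to vehicle-treated controls, in the mec2-1 strain exposed to compound.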

Assay [3] is described as follows: NCI Yeast Anticancer Drug Screen. Data for the sgs1 mgt1 strain (AID 161).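 Further: 0% = growth of cultures given vehicle only.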 Conditions: S. cerevisiae sgs1 mgt1 strain, active compounds read high. A digest of the protocol: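 Compounds are added to genetically altered yeast, and growth is compared with cultures given vehicle alone to give percent inhibition.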
Assay [4] can be described thus: NCI Yeast Anticancer Drug Screen. Data for the cln2 rad14 strain (AID 165).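 Further: 0% = growth equal to vehicle treated cultures.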 The settings on record: S. cerevisiae cln2 rad14 strain, active compounds read high. The essentials: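 Relative to vehicle controls, growth inhibition of compound-treated cln2 rad14 yeast was recorded.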
The nature of assay [5]: NCI Yeast Anticancer Drug Screen. Data for the bub3 strain (AID 167). Conditions: S. cerevisiae bub3 mutant strain, active compounds read high. A digest of the protocol: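 Steps: expose the mutant yeast strain to compound; grow alongside vehicle-treated cultures; measure growth; express inhibition against the vehicle cultures.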
The nature of assay [6]: NCI Yeast Anticancer Drug Screen. Data for the mlh1 rad18 strain (AID 175). Conditions: S. cerevisiae mlh1 rad18 strain growth inhibition, active compounds read high. A digest of the protocol: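 Test agents were incubated with a yeast strain of defined genotype (DNA damage repair defect). Inhibition of growth was derived by comparison with vehicle-exposed cultures.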
The mark [7] stands for this setting: at 5.0 µM (retest, dose inferred, filed as 0.5).
The mark [8] stands for this setting: at 50.0 µM (retest, dose inferred, filed as 5.0).

This is part of a sample that, as a whole, favours compounds with a hit. Of some 79,000 tested, about 15% had one in any assay. A number with no mark means an inactive call. Activity calls are given as the source filed them. No stated cut-off is given here; in the data, active means growth inhibition above about 70%; inactive means the rest.

The source of these data is PubChem BioAssay (NCI).

`CC(C)OC(=O)Oc1c(Cl)c(Cl)c(Cl)c(Cl)c1Cl`: the growth inhibition is -3% in assay [1] (setting [7]); 97% (active) in assay [1] (setting [8]); 62% in assay [1] (at 50.0 µM); 0% in assay [2] (setting [7]); 99% (active) in assay [2] (setting [8]); 50.6% in assay [2] (at 50.0 µM). The growth inhibition in assay [3] (setting [7]) was -2%; in assay [3] (setting [8]) it was 98% (active); in assay [3] (at 50.0 µM), 55%; in assay [4] (setting [7]), 5%; in assay [4] (setting [8]), 98% (active); in assay [4] (at 50.0 µM) it was 15.9%. In addition, the growth inhibition in assay [5] (setting [7]) was 2%; in assay [5] (setting [8]), 99% (active); in assay [5] (at 50.0 µM), 74.4% (active); in assay [6] (setting [7]), -1%; in assay [6] (setting [8]), 96% (active); in assay [6] (at 50.0 µM), 56.8%.

For `CCCCCCCCCCCCOCC[N+](CCO)(CCO)Cc1ccccc1`, the growth inhibition in assay [1] (setting [7]) was 99% (active); in assay [1] (setting [8]) it was 99% (active); in assay [1] (at 50.0 µM) it was 99.3% (active); in assay [2] (setting [7]), 100% (active); in assay [2] (setting [8]), 99% (active); in assay [2] (at 50.0 µM) it was 99.5% (active). The growth inhibition in assay [3] (setting [7]) is 99% (active); in assay [3] (setting [8]), 99% (active); in assay [3] (at 50.0 µM), 99.2% (active); in assay [4] (setting [7]), 97% (active); in assay [4] (setting [8]) it was 99% (active); in assay [4] (at 50.0 µM) it was 98.4% (active). The growth inhibition was 97% (active) in assay [5] (setting [7]); 99% (active) in assay [5] (setting [8]); 99% (active) in assay [5] (at 50.0 µM); 98% (active) in assay [6] (setting [7]); 99% (active) in assay [6] (setting [8]); 99.3% (active) in assay [6] (at 50.0 µM).

Regarding `N#CC(CCCCl)(c1ccccc1)c1ccccc1`, the growth inhibition in assay [1] (setting [7]) was 2%; in assay [1] (setting [8]) it was 33%; in assay [1] (at 50.0 µM), 86.8% (active); in assay [2] (setting [7]), 3%; in assay [2] (setting [8]) it was 32%; in assay [2] (at 50.0 µM) it was 84% (active). The growth inhibition is 4% in assay [3] (setting [7]); 51% in assay [3] (setting [8]); 88.5% (active) in assay [3] (at 50.0 µM); 0% in assay [4] (setting [7]); -3% in assay [4] (setting [8]); 41.8% in assay [4] (at 50.0 µM). Besides, the growth inhibition is -1% in assay [5] (setting [7]); 22% in assay [5] (setting [8]); 67% in assay [5] (at 50.0 µM); 15% in assay [6] (setting [7]); 69% in assay [6] (setting [8]); 92.2% (active) in assay [6] (at 50.0 µM).

`O=NNc1ncccc1OCc1ccccc1`: the growth inhibition in assay [1] (setting [7]) is 9%; in assay [1] (setting [8]), 6%; in assay [1] (at 50.0 µM), 56.9%; in assay [2] (setting [7]) it was 6%; in assay [2] (setting [8]), 6%; in assay [2] (at 50.0 µM) it was 25.6%. Besides, the growth inhibition was 9% in assay [3] (setting [7]); 14% in assay [3] (setting [8]); 0.75% in assay [3] (at 50.0 µM); 7% in assay [4] (setting [7]); 9% in assay [4] (setting [8]); 3.2% in assay [4] (at 50.0 µM). For the same compound, the growth inhibition in assay [5] (setting [7]) was 10%; in assay [5] (setting [8]), 13%; in assay [5] (at 50.0 µM), -2.9%; in assay [6] (setting [7]), 9%; in assay [6] (setting [8]), 15%; in assay [6] (at 50.0 µM), 17.8%.

`CCOc1ccc2c(c1)CCC1C2CCC2(C)CC(O)CC12` (stereo not drawn): the growth inhibition in assay [1] (setting [7]) was 11%; in assay [1] (setting [8]), 98% (active); in assay [1] (at 50.0 µM) it was 97.7% (active); in assay [2] (setting [7]) it was 3%; in assay [2] (setting [8]), 67%; in assay [2] (at 50.0 µM) it was 97.5% (active). Also, the growth inhibition is 22% in assay [3] (setting [7]); 99% (active) in assay [3] (setting [8]); 54% in assay [3] (at 50.0 µM); -18% in assay [4] (setting [7]); 82% (active) in assay [4] (setting [8]); 98.6% (active) in assay [4] (at 50.0 µM). Moreover, the growth inhibition in assay [5] (setting [7]) is -4%; in assay [5] (setting [8]), -3%; in assay [5] (at 50.0 µM) it was 98.1% (active); in assay [6] (setting [7]), 14%; in assay [6] (setting [8]), 99% (active); in assay [6] (at 50.0 µM), 98.6% (active).

For `C=CCN1CCC(OC(=O)C(O)(/C=C\CC)C2CCCC2)CC1` (stereo not drawn), the growth inhibition is 19% in assay [1] (setting [7]); 61% in assay [1] (setting [8]); 68.8% in assay [1] (at 50.0 µM); 13% in assay [2] (setting [7]); 40% in assay [2] (setting [8]); 48.9% in assay [2] (at 50.0 µM). For the same compound, the growth inhibition was 37% in assay [3] (setting [7]); 63% in assay [3] (setting [8]); 70.2% (active) in assay [3] (at 50.0 µM); 17% in assay [4] (setting [7]); 75% (active) in assay [4] (setting [8]); 62.8% in assay [4] (at 50.0 µM). Moreover, the growth inhibition was 12% in assay [5] (setting [7]); 83% (active) in assay [5] (setting [8]); 61.6% in assay [5] (at 50.0 µM); 7% in assay [6] (setting [7]); 67% in assay [6] (setting [8]); 59.5% in assay [6] (at 50.0 µM).
